In PubChem BioAssay AID588458 (Sanford-Burnham Center for Chemical Genomics, 2011) one finds inhibition (reported as % activation of signal) data, which are given here for 43 compounds.

Structures are written as SMILES. The whole screen tested about 360,000 compounds, of which about 3,000 (0.83%) were called active. Only a selection was taken, and actives are over-represented in it overall. A number with no mark means an inactive call. Rule as the data show it: active = inhibition above about 50%; inactive = the rest.

In the test the target is DNA (cytosine-5)-methyltransferase 1 (Homo sapiens) (UniProt P26358). Description: human DNMT1 methyltransferase inhibitors, primary screen, biochemical, molecular beacon, fluorescence, HinP1I cleavage, uHTS (AID 588458). The settings on record: at 10 µM, stronger effect = higher value.
Chain of DNA (cytosine-5)-methyltransferase 1 (Homo sapiens) (P26358 504-1616 limits assumed): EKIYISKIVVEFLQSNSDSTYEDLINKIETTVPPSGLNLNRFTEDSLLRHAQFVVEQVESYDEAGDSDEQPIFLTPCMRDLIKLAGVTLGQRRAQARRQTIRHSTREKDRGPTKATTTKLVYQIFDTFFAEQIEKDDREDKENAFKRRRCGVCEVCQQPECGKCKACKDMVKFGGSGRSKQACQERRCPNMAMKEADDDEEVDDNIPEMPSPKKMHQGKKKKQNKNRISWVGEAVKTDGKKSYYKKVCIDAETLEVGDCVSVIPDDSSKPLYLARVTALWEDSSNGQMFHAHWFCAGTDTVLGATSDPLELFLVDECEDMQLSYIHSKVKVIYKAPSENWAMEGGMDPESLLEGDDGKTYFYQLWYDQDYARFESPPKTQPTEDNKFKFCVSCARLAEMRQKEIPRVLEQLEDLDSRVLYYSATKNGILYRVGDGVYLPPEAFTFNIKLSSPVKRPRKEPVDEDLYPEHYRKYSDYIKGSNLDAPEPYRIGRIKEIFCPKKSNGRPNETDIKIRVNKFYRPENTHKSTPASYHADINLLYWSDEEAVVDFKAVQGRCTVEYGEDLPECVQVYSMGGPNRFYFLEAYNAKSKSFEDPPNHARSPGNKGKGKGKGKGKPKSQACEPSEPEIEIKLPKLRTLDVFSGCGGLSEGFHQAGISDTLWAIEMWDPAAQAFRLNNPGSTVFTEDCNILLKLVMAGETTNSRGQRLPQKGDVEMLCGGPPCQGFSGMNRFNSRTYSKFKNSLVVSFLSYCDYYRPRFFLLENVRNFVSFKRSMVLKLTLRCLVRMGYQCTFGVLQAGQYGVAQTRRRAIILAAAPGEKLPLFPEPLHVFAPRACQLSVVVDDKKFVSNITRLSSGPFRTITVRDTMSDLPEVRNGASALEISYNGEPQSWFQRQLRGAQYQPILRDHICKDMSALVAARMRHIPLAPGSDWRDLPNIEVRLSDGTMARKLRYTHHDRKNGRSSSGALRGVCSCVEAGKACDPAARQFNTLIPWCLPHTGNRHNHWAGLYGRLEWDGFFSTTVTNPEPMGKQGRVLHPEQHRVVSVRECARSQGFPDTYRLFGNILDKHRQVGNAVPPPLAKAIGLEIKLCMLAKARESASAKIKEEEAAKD
For the compound `COC(=O)CN1C(=O)N/C(=C/c2ccc(OC)c(C)c2OC)C1=O`, the inhibition (reported as % activation of signal) was 0.3%.

Take `CCc1c(C)nc2c(-c3ccccc3)c(C)nn2c1Nc1ccc(NC(C)=O)cc1`: the inhibition (reported as % activation of signal) was -6.65%.

On to `O=C(CCNC(=O)c1ccccc1)NN=Cc1ccc(Br)o1`, for which the inhibition (reported as % activation of signal) is 50.6% (active).

For `Cc1c(C(=O)N(Cc2ccccc2)Cc2cccnc2)cnn1-c1ccc(F)cc1`, the inhibition (reported as % activation of signal) is 0.01%.

With `Cc1cc2nc(-c3ccc(Cl)cc3)c(Cc3cccc(F)c3)n2c(C)c1Br`, the inhibition (reported as % activation of signal) is 37.2%.

`Clc1cc(NC2CCCCC2)ncn1`: the inhibition (reported as % activation of signal) is 1.17%.

As for `Cc1ccc2c(CC(=O)NCc3cccs3)coc2c1`, the inhibition (reported as % activation of signal) was 7.02%.

Take `CC1C(c2ccccc2)=[N+]([O-])C2(CCCC2)N1O` (stereo not drawn): the inhibition (reported as % activation of signal) is 1.84%.

Regarding `COc1cccc(CN(C)CC(=O)Nc2sc3c(c2C#N)CCC3)c1`, the inhibition (reported as % activation of signal) is -0.9%.

In the case of `Cc1ccc(/C=C/C(=O)OCC(=O)Nc2cccnc2Cl)cc1`, the inhibition (reported as % activation of signal) is 0.14%.

Consider `O=C(c1ccc(F)cc1)c1cn(Cc2ccc(F)cc2)c2cc3c(cc2c1=O)OCCO3`, for which the inhibition (reported as % activation of signal) was -8.26%.

Consider `CC(=O)NC1C(Oc2ccc(C)cc2)OC2COC(c3ccco3)OC2C1O` (stereo not drawn), for which the inhibition (reported as % activation of signal) was 3.51%.

As to `Cc1cc(=O)oc(C)c1C(=O)NC1CC(C)(C)NC(C)(C)C1`, the inhibition (reported as % activation of signal) is 4.08%.

Turning to `COc1ccc(NC(=O)CCC(=O)Nc2cc(OC)c(NC(=O)c3ccco3)cc2OC)c(OC)c1`, the inhibition (reported as % activation of signal) was -1.01%.

For the compound `COc1cccc(/C=C2\SC(=N)N(c3ccc(F)cc3)C2=O)c1`, the inhibition (reported as % activation of signal) is 29.4%.

Turning to `Cc1ccc2c(c1)N(CC(=O)N1CCC(C)CC1)C(=O)c1cccnc1O2`, the inhibition (reported as % activation of signal) was -0.74%.

In the case of `CC(Oc1ccc(Cl)cc1Cl)C(=O)/C=C/N(C)C` (stereo not drawn), the inhibition (reported as % activation of signal) is 1.08%.

For the compound `CN(CCOc1ccccc1)C(=O)c1cc(-c2ccco2)nc2ccccc12`, the inhibition (reported as % activation of signal) was 72.3% (active).

As to `Cc1cc(N2CCCC2)ccc1NC(=O)COc1ccc(Cl)cc1`, the inhibition (reported as % activation of signal) was 59.6% (active).

As to `COc1ccc(/C=C/C(=O)OCC(=O)N2CCN(S(=O)(=O)c3ccc(C)cc3C)CC2)cc1OC`, the inhibition (reported as % activation of signal) is -0.56%.

With `Cc1ccccc1NC(=O)CN1C(=O)N/C(=C\c2cccn2-c2cccc(C(=O)O)c2)C1=O`, the inhibition (reported as % activation of signal) is 92.6% (active).

In the case of `O=C(CCN1C(=O)C2C3C=CC(C3)C2C1=O)Nc1ccccc1F` (stereo not drawn), the inhibition (reported as % activation of signal) was 75.5% (active).

On to `COc1cc(C(=O)Nc2cc(C(F)(F)F)ccc2-n2cncn2)cc(OC)c1OC`, for which the inhibition (reported as % activation of signal) was -2.48%.

For `c1ccc2c(-c3nn4nnnc4c4ccccc34)cccc2c1`, the inhibition (reported as % activation of signal) was -1.65%.

Turning to `Cc1cccc(C(=O)N2CCC(c3nc4ccccc4s3)CC2)c1`, the inhibition (reported as % activation of signal) was -3.99%.

In the case of `CC(C)N(C(=O)CSc1nnc(NC2CC2)s1)c1ccccc1`, the inhibition (reported as % activation of signal) is -1.85%.

On to `O=C(CCc1n[nH]c(=O)[nH]c1=O)N/N=C/c1ccc(Br)o1`, for which the inhibition (reported as % activation of signal) was 5.93%.

In the case of `CCCNC(=O)c1cc(C2CCCN(C(=O)c3ccc4c(c3)CCO4)C2)on1` (stereo not drawn), the inhibition (reported as % activation of signal) was -0.91%.

`Cc1ccccc1NC(=O)Cn1c(=O)n(CC2CCCO2)c(=O)c2ccccc21` (stereo not drawn): the inhibition (reported as % activation of signal) was 1.1%.

Consider `CC(C)(C)n1nnc(CCc2nnn(C(C)(C)C)n2)n1`, for which the inhibition (reported as % activation of signal) is 0.1%.

As to `c1ccc(Cc2c(-c3ccco3)nc3c4ccccc4ccn23)cc1`, the inhibition (reported as % activation of signal) was -16.2%.

In the case of `O=C(O)CSc1ccc(S(=O)(=O)N2CCCC2)cn1`, the inhibition (reported as % activation of signal) was -4.98%.

As for `COc1cc2c(cc1OC)C(Cc1cc(OC)c(OC)cc1[N+](=O)[O-])=NCC2`, the inhibition (reported as % activation of signal) was -13.1%.

Take `COc1ccc(Cc2nnc(NC(=O)Cc3cccs3)s2)cc1`: the inhibition (reported as % activation of signal) was 113% (active).

For the compound `COc1cc(-c2nnc(NC(=O)CS(=O)(=O)c3ccc(Cl)cc3)o2)cc(OC)c1OC`, the inhibition (reported as % activation of signal) was 64.7% (active).

`CO/N=C/c1ccc(N2CCN(C(=O)c3cccc(Cl)c3)CC2)c([N+](=O)[O-])c1`: the inhibition (reported as % activation of signal) was -5.17%.

With `CC1CCN(C2=NC(=O)/C(=C/c3cn[nH]c3-c3ccccc3)S2)CC1`, the inhibition (reported as % activation of signal) is -3.21%.

As to `CC(C)C[C@H](NC(=O)C1CC(=O)N(c2ccc3c(c2)OCCO3)C1)C(=O)NC1CCCC1` (stereo partly drawn), the inhibition (reported as % activation of signal) is -0.87%.

Turning to `Cc1cccc(NC(=S)N(CCN(C)C)C(C)c2ccco2)c1` (stereo not drawn), the inhibition (reported as % activation of signal) was -0.09%.

As to `O=C(Nc1nnc(C2COc3ccccc3O2)o1)c1ccc(F)cc1` (stereo not drawn), the inhibition (reported as % activation of signal) was 2.41%.

On to `C=C1c2c(Cl)ccc(O)c2C(O)=C2C(=O)[C@]3(O)C(O)=C(C(N)=O)C(=O)[C@@H](N(C)C)[C@@H]3[C@@H](O)C12` (stereo partly drawn), for which the inhibition (reported as % activation of signal) is 94.6% (active).

Turning to `COc1ccc(S(=O)(=O)N2CCC(C(=O)OCC(=O)c3ccccc3)CC2)cc1[N+](=O)[O-]`, the inhibition (reported as % activation of signal) is 6.89%.

Turning to `COCCNC(=O)Nc1ccc2nc(-c3ccco3)c(-c3ccco3)nc2c1`, the inhibition (reported as % activation of signal) is 110% (active).
